Laboratory results reported in PubChem BioAssay (Tox21).
Records with an inconclusive call do not appear. Activity calls are given as the source filed them. Unless noted, the call rests on the fitted dose curve; in most records, active means well fitted curve in the direction sought with a large enough effect in the repeat runs; inconclusive means weak or mixed curves; inactive means no such curve, though single readings can be large; an effect the other way counts as inactive or inconclusive.

Tests used:
[1] = molecular target: Retinoic acid receptor RXR-alpha (Homo sapiens) (UniProt P19793); assay: qHTS assay to identify small molecule agonists of the RXR signaling pathway (AID 1159527; calls by dose curve; further: nearly all actives have a fitted effect of over 35% in size)
Summary of the method: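 qHTS of the Tox21 10K library in GeneBLAzer RXR-alpha HEK 293T cells carrying a beta-lactamase reporter […]; 16 hr treatment, 9-cis retinoic acid as agonist control, FRET read-out.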

[2] = qHTS assay to identify small molecule agonists of the RXR signaling pathway - cell viability counter screen (AID 1159529); further: series mostly up to about 77 µM; nearly all actives have a fitted effect of over 50% in size
Summary of the method: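 Cell viability is measured by CellTiter-Glo luminescence, 30 min at room temperature, in wells already read for beta-lactamase. Engineered HEK 293T cells (RXR-alpha-UAS-bla) are dosed 16 hr at 37 C. Tetraoctyl ammonium bromide serves as positive control.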

[3] = qHTS assay to identify small molecule antagonists of the retinoid acid receptor (RAR) signaling pathway - cell viability counter screen (AID 1159551); further: nearly all actives have a fitted effect of over 35% in size
Summary of the method: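 Cytotoxicity counter screen in C3RL4 cells: 6 h compound exposure with 1 uM retinol (final), viability from cellular ATP by luminescence.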

[4] = qHTS assay to identify small molecule antagonists of the retinoic acid receptor (RAR) signaling pathway (AID 1159552; further: nearly all actives have a fitted effect of over 50% in size)
Summary of the method: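 Quantitative HTS in C3RL4 RARE-luciferase reporter cells. Compounds were added with 1 uM (final) retinol; luminescence was read after 6 hr.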

[5] = qHTS assay to identify small molecule agonists of the retinoic acid receptor (RAR) signaling pathway (AID 1159553)
Summary of the method: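 Agonist activity was scored in C3RL4 cells bearing a retinoic acid response element luciferase construct. Cells were treated with compounds for 6 hr at 37 C, and luciferase signal was measured as luminescence.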

[6] = qHTS assay to identify small molecule antagonists of the estrogen related receptor (ERR) signaling pathway from Tox21 library - cell viability counter screen (AID 1224834); further: nearly all actives have a fitted effect of over 30% in size
Summary of the method: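 Cytotoxicity of test substances is gauged in the same ERR cells used for the antagonist screen, after 17.5 h of compound treatment at 37 C, by CellTiter-Fluor fluorescence measured after 30 min.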

[7] = qHTS assay to identify small molecule agonists of the constitutive androstane receptor (CAR) signaling pathway - cell viability counter screen (AID 1224836); further: series mostly up to about 92 µM; nearly all actives have a fitted effect of over 45% in size
Summary of the method: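 Counter screen multiplexed with the CAR reporter readout: HepG2 cells co-transfected with hCAR and the CYP2B6-2.2kb construct receive a 15-concentration compound series and 0.75 uM PK11195 (final), then CellTiter-Fluor fluorescence is read after 23 h.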

[8] = qHTS assay to identify small molecule antagonists of the constitutive androstane receptor (CAR) signaling pathway - cell viability counter screen (AID 1224837); further: series mostly up to about 92 µM; nearly all actives have a fitted effect of over 45% in size
Summary of the method: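 Multiplexed cytotoxicity read-out for the CAR antagonist screen: double-stable HepG2-CYP2B6-hCAR cells co-treated with 50 nM CITCO (final) and compound over 15 concentrations, incubated 23 hr, then assessed by CellTiter-Fluor fluorescence.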

[9] = molecular target: Nuclear receptor subfamily 1 group I member 3 (Homo sapiens) (UniProt Q14994); assay: qHTS assay to identify small molecule antagonists of the constitutive androstane receptor (CAR) signaling pathway (AID 1224838); further: nearly all actives have a fitted effect of over 40% in size
Summary of the method: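 Compounds were titrated across 15 concentrations onto HepG2 cells double-stably expressing hCAR and a CYP2B6-2.2kb reporter, together with 50 nM CITCO (final). After 24 h at 37 C, luciferase activity was measured by luminescence.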

[10] = molecular target: Nuclear receptor subfamily 1 group I member 3 (Homo sapiens) (UniProt Q14994); assay: qHTS assay to identify small molecule agonists of the constitutive androstane receptor (CAR) signaling pathway (AID 1224839); further: series mostly up to about 92 µM; nearly all actives have a fitted effect of over 15% in size
Summary of the method: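 A 15-concentration quantitative screen uses HepG2 cells co-transfected stably with human CAR and CYP2B6-2.2kb reporter. Treatment lasts 24 h with 0.75 uM PK11195 final present; ONE-Glo luminescence is the signal.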

[11] = qHTS assay to identify small molecule antagonists of the estrogen related receptor signaling pathway with the pleiotropic PPARgamma coactivator (PGC) from Tox21 10K library - cell viability counter screen (AID 1224840; active means well fitted cell-killing curve with a large enough effect in the repeat runs, not every such curve was filed as active; further: nearly all actives have a fitted effect of over 40% in size)
Summary of the method: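 Step one, plate 2,000 PGC/ERR cells per well; step two, incubate 6 h at 37 C/5% CO2; step three, pin-transfer compounds; step four, incubate 17.5 h; step five, add CellTiter-Fluor and read fluorescence after 30 min.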

[12] = qHTS assay to identify small molecule antagonists of the estrogen related receptor signaling pathway with the pleiotropic PPARgamma coactivator (PGC) from Tox21 10K library (AID 1224841; call rule not given here; further: series mostly up to about 92 µM; actives are mostly falling curves and most rising ones were filed inactive; nearly all actives have a fitted effect of over 50% in size)
Summary of the method: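 Antagonism in this quantitative HTS is taken from loss of luciferase signal in PGC/ERR cells. Cells (2,000/well) are treated with compounds in DMSO after a 6 h settling period and read by One-Glo luminescence after 18 h.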

[13] = qHTS assay to identify small molecule agonists of the estrogen related receptor signaling pathway with the pleiotropic PPARgamma coactivator (PGC) from Tox21 10K library (AID 1224842); further: nearly all actives have a fitted effect of over 15% in size
Summary of the method: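 PGC/ERR reporter cells (NTP line) were seeded 2,000 per well, rested 6 h at 37 C/5% CO2, then pin-dosed with compounds in DMSO for 18 h at 37 C; luciferase read by One-Glo luminescence after 30 min at room temperature.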

[14] = molecular target: Thyrotropin receptor (Homo sapiens) (UniProt P16473); assay: qHTS assay to identify small molecule agonists of the thyroid stimulating hormone receptor (TSHR) signaling pathway (AID 1224843; calls by dose curve; further: nearly all actives have a fitted effect of over 45% in size)
Summary of the method: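 Cell line HEK293 with TSHR; density 800/well. Exposure 30 min RT. Readout HTRF cAMP (cAMP-d2/anti-cAMP-cryptate), 1 h RT before reading.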

[15] = qHTS assay to identify small molecule antagonists of the estrogen related receptor (ERR) signaling pathway - cell viability counter screen (AID 1224818);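 further: series mostly up to about 46 µM; viability measured after 17.5 h of compound exposure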
Summary of the method: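 Cells carrying the ERR pathway reporter were seeded and incubated for 6 hours before compound addition. After a 17.5-hour exposure at 37 C, live-cell protease activity was measured by CellTiter-Fluor fluorescence following 30 minutes of incubation.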

[16] = qHTS assay to identify small molecule agonists of the estrogen related receptor (ERR) signaling pathway (AID 1224820)
Summary of the method: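 Cells: ERR line from NTP, 2,000/well. Pre-incubation 6 h, 37 C/5% CO2. Compound (DMSO) pin transfer, 18 h 37 C. One-Glo, 30 min RT, luminescence.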

[17] = system: estrogen-related receptor alpha (ERRalpha) with PGC-1alpha coactivator, human; assay: qHTS assay to identify small molecule antagonists of the estrogen related receptor signaling pathway with the pleiotropic PPARgamma coactivator (PGC) (AID 1224821; calls by dose curve;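 further: series mostly up to about 46 µM; lower luminescence signal means antagonism of PGC/ERR signalling; nearly all actives have a fitted effect of over 50% in size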)
Summary of the method: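 Luminescent read-out (One-Glo, 30 min at room temperature) following 18 h treatment of PGC/ERR cells at 37 C with compounds delivered in DMSO. Cells had settled 6 h at 37 C/5% CO2 before dosing.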

[18] = qHTS assay to identify small molecule antagonists of the estrogen related receptor signaling pathway with the pleiotropic PPARgamma coactivator (PGC) cell viability counter screen (AID 1224822;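 further: series mostly up to about 46 µM; viability read after 17.5 h compound exposure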)
Summary of the method: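 Seed PGC/ERR cells (2,000/well); incubate 6 h at 37 C/5% CO2; pin-transfer compounds in DMSO; incubate 17.5 h at 37 C; add CellTiter-Fluor; after 30 min read fluorescence.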

[19] = qHTS assay to identify small molecule agonists of the estrogen related receptor signaling pathway with the pleiotropic PPARgamma coactivator (PGC) (AID 1224823)
Summary of the method: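 Steps: plate PGC/ERR cells at 2,000 cells/well; incubate 6 h, 37 C/5% CO2; pin-transfer compounds (DMSO); incubate 18 h, 37 C; add One-Glo; 30 min RT; read luminescence.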

[20] = molecular target: Luciferin 4-monooxygenase (Photinus pyralis) (UniProt P08659); assay: qHTS assay to identify small molecule inhibitors of firefly luciferase (AID 1224835); further: series mostly up to about 120 µM; nearly all actives have a fitted effect of over 25% in size
Summary of the method: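 Quantitative HTS format; KM concentrations of both substrates. Purified P. pyralis FLuc activity quantified from luminescence images.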
On the % scale 0 is the no-effect control and ±100 the full control effect.

Retinoic acid receptor RXR-alpha (Homo sapiens), sequence (P19793 whole entry, looked up): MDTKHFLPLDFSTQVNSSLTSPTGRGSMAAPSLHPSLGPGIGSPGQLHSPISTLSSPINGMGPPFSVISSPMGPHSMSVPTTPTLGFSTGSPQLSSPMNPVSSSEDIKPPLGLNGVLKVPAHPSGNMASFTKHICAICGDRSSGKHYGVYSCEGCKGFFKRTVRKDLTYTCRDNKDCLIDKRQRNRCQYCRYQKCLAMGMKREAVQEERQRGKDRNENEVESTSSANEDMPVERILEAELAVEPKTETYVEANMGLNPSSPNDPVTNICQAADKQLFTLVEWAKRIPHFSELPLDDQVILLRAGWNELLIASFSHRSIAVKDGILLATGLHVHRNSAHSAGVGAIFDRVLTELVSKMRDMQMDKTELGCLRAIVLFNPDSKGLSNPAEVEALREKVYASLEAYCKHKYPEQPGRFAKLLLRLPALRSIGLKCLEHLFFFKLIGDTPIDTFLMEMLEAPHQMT
Nuclear receptor subfamily 1 group I member 3 (Homo sapiens), sequence (Q14994 whole entry, looked up): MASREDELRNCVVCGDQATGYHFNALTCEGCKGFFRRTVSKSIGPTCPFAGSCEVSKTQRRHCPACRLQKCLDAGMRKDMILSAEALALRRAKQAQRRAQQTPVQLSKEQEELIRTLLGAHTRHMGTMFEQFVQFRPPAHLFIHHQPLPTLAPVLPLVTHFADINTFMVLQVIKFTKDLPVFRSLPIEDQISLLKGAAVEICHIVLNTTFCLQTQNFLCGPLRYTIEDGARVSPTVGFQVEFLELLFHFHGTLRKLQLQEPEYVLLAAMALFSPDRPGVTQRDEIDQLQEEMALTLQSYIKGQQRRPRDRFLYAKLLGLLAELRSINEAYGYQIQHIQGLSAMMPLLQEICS
Thyrotropin receptor (Homo sapiens), sequence (P16473 whole entry, looked up): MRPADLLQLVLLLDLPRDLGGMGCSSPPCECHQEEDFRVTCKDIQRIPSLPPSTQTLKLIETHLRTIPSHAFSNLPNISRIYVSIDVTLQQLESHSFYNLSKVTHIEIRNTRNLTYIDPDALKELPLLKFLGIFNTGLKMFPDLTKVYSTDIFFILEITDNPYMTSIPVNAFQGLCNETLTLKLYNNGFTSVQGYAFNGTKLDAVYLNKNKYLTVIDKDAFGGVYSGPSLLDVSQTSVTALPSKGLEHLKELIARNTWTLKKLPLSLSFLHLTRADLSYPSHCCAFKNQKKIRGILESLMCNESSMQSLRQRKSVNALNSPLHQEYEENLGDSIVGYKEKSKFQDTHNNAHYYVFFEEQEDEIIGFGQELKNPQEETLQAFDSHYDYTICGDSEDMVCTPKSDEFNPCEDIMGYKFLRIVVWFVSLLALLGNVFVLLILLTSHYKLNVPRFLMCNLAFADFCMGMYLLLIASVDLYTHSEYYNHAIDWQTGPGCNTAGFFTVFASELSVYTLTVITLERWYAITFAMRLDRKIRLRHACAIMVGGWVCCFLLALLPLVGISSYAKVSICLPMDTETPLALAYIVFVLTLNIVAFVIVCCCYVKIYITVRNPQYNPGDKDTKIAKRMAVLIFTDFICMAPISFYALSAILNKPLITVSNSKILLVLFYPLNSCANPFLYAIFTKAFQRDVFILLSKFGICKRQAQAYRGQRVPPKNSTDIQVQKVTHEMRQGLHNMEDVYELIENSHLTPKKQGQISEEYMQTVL
Luciferin 4-monooxygenase (Photinus pyralis), sequence (P08659 whole entry, looked up): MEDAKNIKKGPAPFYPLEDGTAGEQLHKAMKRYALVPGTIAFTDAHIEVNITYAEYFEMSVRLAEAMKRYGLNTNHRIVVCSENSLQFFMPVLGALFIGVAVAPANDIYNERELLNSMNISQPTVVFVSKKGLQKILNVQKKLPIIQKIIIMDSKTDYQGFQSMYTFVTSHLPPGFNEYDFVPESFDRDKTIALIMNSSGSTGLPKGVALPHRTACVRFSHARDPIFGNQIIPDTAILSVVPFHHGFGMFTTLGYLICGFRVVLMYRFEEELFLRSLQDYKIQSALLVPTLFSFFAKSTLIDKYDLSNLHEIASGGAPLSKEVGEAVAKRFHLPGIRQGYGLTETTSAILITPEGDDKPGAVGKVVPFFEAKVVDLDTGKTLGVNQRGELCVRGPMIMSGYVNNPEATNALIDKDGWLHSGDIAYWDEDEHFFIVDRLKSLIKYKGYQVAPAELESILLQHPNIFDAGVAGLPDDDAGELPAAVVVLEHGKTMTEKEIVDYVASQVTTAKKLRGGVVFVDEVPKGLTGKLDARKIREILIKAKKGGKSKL

N[C@@H](C(=O)N[C@@H]1C(=O)N2C(C(=O)O)=C(Cl)CS[C@H]12)c1ccccc1
inactive: activation [1] 3.92% [at 6.98 µM] | activity change, negative = cytotoxicity [2] 16.6% [at 6.97 µM] | activity change, negative = cytotoxicity [3] 2.73% [at 8.39 µM] | activity, negative = inhibition [4] -6.75% [at 8.39 µM] | activation [5] 0.152% [at 8.36 µM] | viability change, negative = cytotoxic [6] 3.31% [at 8.39 µM] | viability change, negative = cytotoxic [7] 0.971% [at 8.39 µM] | activity change, negative = cytotoxicity [8] 8.33% [at 8.39 µM] | activity, negative = inhibition [9] -13.2% [at 8.39 µM] | activation [10] -1.38% [at 8.39 µM] | viability change, negative = cytotoxic [11] 10.3% [at 8.39 µM] | activity, negative = inhibition [12] -0.314% [at 8.39 µM] | activation [13] -0.0958% [at 8.39 µM] | activation [14] -0.277% [at 8.39 µM]

CCS(=O)(=O)c1ccc(OC)c(C(=O)OC)c1
inactive: Potency [1] | Potency [2] | outcome [3] | Potency [4] | Potency [5] | Potency [6] | Potency [7] | Potency [8] | Potency [9] | Potency [10] | Potency [11] | Potency [12] | outcome [13]

Brc1c(NC2=NCCN2)ccc2nccnc12
inactive: Potency [1] | Potency [2] | outcome [3] | Potency [4] | outcome [15] | outcome [16] | outcome [17] | outcome [18] | outcome [19] | Potency [6] | Potency [7] | Potency [8] | Potency [9] | Potency [10] | Potency [11] | Potency [12] | outcome [13] | Potency [14]

NC(=O)c1ccc([N+](=O)[O-])cc1
inactive: Potency [1] | Potency [2] | outcome [3] | Potency [4] | Potency [5] | Potency [6] | Potency [20] | Potency [7] | Potency [8] | Potency [9] | Potency [10] | Potency [11] | Potency [12] | outcome [13] | Potency [14]

COC(=O)CC(C)=O
inactive: Potency [1] | Potency [2] | outcome [3] | Potency [4] | Potency [5] | Potency [6] | Potency [20] | Potency [7] | Potency [8] | Potency [9] | Potency [10] | Potency [11] | Potency [12] | outcome [13] | Potency [14]

CCc1nccnc1CC
inactive: Potency [1] | Potency [2] | activity change, negative = cytotoxicity [3] 1.72% [at 19 µM] | activity, negative = inhibition [4] 7.06% [at 19 µM] | Potency [5] | viability change, negative = cytotoxic [6] 6.79% [at 19 µM] | activity change, negative = inhibition [20] 1.9% [at 23.6 µM] | viability change, negative = cytotoxic [7] 4.25% [at 19 µM] | activity change, negative = cytotoxicity [8] -1.21% [at 19 µM] | activity, negative = inhibition [9] -16.5% [at 19 µM] | activation [10] -0.0673% [at 19 µM] | viability change, negative = cytotoxic [11] 1.05% [at 19 µM] | activity, negative = inhibition [12] 4.39% [at 19 µM] | activation [13] 1.3% [at 19 µM] | Potency [14]

COC(C)(C)CCCC(C)CC=O (stereo unspecified)
inactive: Potency [1] | Potency [2] | outcome [3] | Potency [4] | Potency [5] | Potency [6] | Potency [20] | Potency [7] | Potency [8] | Potency [9] | Potency [10] | Potency [11] | Potency [12] | outcome [13] | Potency [14]

CC(=O)c1ccccc1O
inactive: Potency [1] | Potency [2] | outcome [3] | Potency [4] | Potency [5] | Potency [6] | Potency [20] | Potency [7] | Potency [8] | Potency [9] | Potency [10] | Potency [11] | Potency [12] | outcome [13] | Potency [14]

Nc1nc2c(ncn2COC(CO)CO)c(=O)[nH]1
inactive: Potency [1] | Potency [2] | outcome [3] | Potency [4] | outcome [15] | outcome [18] | Potency [6] | Potency [20] | Potency [7] | Potency [8] | Potency [9] | Potency [10] | Potency [11] | Potency [14]

CCCCCCCCCCCC
inactive: Potency [1] | Potency [2] | outcome [3] | Potency [4] | Potency [5] | Potency [6] | Potency [7] | Potency [8] | Potency [9] | Potency [10] | Potency [11] | Potency [12] | outcome [13] | Potency [14]

NS(=O)(=O)c1ccccc1Cl
inactive: Potency [1] | Potency [2] | outcome [3] | Potency [4] | Potency [5] | Potency [6] | Potency [20] | Potency [7] | Potency [8] | Potency [9] | Potency [10] | Potency [11] | Potency [12] | outcome [13] | Potency [14]

NS(=O)(=O)c1cc(C(=O)O)cc(N2CCCC2)c1Oc1ccccc1
inactive: Potency [1] | Potency [2] | outcome [3] | Potency [4] | Potency [6] | Potency [20] | Potency [7] | Potency [8] | Potency [9] | Potency [10] | Potency [11] | Potency [12] | outcome [13] | Potency [14]

COCCc1ccc(OCC(O)CNC(C)C)cc1 (stereo unspecified)
inactive: Potency [1] | Potency [2] | outcome [3] | Potency [5] | outcome [15] | outcome [16] | outcome [17] | outcome [18] | outcome [19] | Potency [6] | Potency [20] | Potency [7] | Potency [8] | Potency [9] | Potency [10] | Potency [11] | Potency [12] | outcome [13] | Potency [14]
